Only some compounds are listed: those with a hit (about 2.4% of all), similar ones and a draw of the others.
Pol eta inh = inhibitors of human DNA polymerase eta; Q9Y253; recombinant Pol eta, fluorescent DNA replication assay; Potency, µM (titrated, usually from 114 µM), for inactives: at the top dose activity change, negative = inhibition, most hits filed as inhibitors; hit rate 1.2% among 390,000; AID 588591; also: % is scaled to controls: 0 for no effect and ±100 for the full control effect
Target sequence (Q9Y253 whole entry, looked up): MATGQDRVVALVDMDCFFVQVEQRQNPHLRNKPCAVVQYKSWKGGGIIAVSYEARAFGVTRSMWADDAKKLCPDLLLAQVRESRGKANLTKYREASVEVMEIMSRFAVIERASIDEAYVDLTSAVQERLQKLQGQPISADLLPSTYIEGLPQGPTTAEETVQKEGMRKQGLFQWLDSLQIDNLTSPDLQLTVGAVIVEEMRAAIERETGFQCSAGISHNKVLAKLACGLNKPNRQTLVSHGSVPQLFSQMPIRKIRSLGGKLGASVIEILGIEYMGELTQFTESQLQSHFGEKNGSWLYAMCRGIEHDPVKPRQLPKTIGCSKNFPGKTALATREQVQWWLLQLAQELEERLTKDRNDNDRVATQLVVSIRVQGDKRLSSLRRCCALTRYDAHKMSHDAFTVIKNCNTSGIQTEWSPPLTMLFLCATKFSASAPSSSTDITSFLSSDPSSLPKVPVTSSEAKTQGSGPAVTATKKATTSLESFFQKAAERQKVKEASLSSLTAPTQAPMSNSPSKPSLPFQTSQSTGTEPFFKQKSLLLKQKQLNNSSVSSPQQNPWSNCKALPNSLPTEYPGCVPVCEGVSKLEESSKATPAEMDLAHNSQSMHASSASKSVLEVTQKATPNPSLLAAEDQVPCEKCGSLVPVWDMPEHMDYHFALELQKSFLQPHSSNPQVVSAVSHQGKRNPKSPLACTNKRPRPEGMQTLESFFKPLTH
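Pol eta (10 nM) was preincubated with compounds for 15 min at room temperature, after which fluorescent replication substrate (50 nM final) was added to start the reaction. Fluorescence was read kinetically at 0 and 10 min.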
Pol kappa inh = blocks human DNA polymerase kappa activity; Q9UBT6; purified Pol kappa, fluorescent DNA synthesis assay, 10 min; Potency, µM (highest dose often 107 µM), for the others: at the top dose activity, negative = inhibition, actives largely listed as inhibitors; hit rate 0.53% among 400,000; AID 588579; also: % is scaled to controls: 0 for no effect and ±100 for the full control effect
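50 nM final substrate added after 15 min RT preincubation of 10 nM Pol kappa with compound; fluorescence read at 0 and 10 min.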
TDP1 block = TDP1 (human) enzyme inhibition; Q9NUW8; recombinant TDP1, AlphaScreen DNA substrate cleavage; Potency, µM (highest dose often 130 µM), inactives show at the top dose activity change, negative = inhibition, actives largely listed as inhibitors; hit rate 0.28% among 350,000; AID 485290; also: % is scaled to controls: 0 for no effect and ±100 for the full control effect; nearly all actives have a fitted effect of over 40% in size
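Compounds were preincubated with Tdp1 (1 nM final) for 15 min at room temperature before substrate (15 nM final) started a 5 min reaction; beads (10 ug/ml final) were then added for 10 min before AlphaScreen detection.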
POLB inh = blocks human DNA polymerase beta activity; AID 485314; P06746; Potency, µM (titrated, usually from 114 µM), for the others: top-dose activity change, negative = inhibition, most hits filed as inhibitors; Pol beta primer extension/strand displacement, fluorescence kinetic; hit rate 1.3% among 340,000; also: % is scaled to controls: 0 for no effect and ±100 for the full control effect
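Enzyme-only controls used 10 nM Pol beta; buffer lacking enzyme served as negative control. Compound preincubated 15 min, then 50 nM substrate added; 0 and 10 min reads at room temperature.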
POLI inh = DNA polymerase iota (human) inhibition | Q9UNA4 | Pol iota fluorescent replication assay, 10 min | AID 588590 | hit rate 1% among 390,000 | Potency, µM (highest dose often 115 µM), inactives show at the highest dose activity, negative = inhibition, actives largely listed as inhibitors
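Fluorescent replication assay read twice, at 0 min and 10 min after adding 50 nM (final) substrate. Enzyme (10 nM) and compounds were first incubated 15 min at room temperature; enzyme-free buffer wells were negative controls.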
* marks the source's active call; other numbers are inactive results; ? = inconclusive; . = no result given; [ ] = dose if it differs, or a comment. Calls follow the shape of the dose curve; as a rule, active = well fitted curve in the direction sought with a large enough effect; inconclusive = small, poorly fitted or top-dose-only effect, or another doubt; inactive = no such curve, though single readings can be large; an effect the other way counts as inactive or inconclusive. Potency is read from the fitted curve at half-maximal effect.

SMILES | Pol eta inh | Pol kappa inh | TDP1 block | POLB inh | POLI inh
CS(=O)(=O)Nc1ccc(C(=O)NCCSCc2ccco2)cc1 | ? | -10% | -3% | -21% | 10%
CCn1c(C)nc2cc(C(=O)NN=Cc3ccc([N+](=O)[O-])cc3)ccc21 | -11% | 1% | 45µM* | . | 6%
S=c1[nH]nc(-c2ccc(Cl)cc2)n1/N=C/C=C/c1ccco1 | ? | -20% | 5% | 25µM* | -12%
CCCCN1CC[C@H]2C=CC[C@@H](C(=O)NC3CCCCC3)[C@H]2C1=O | . | -18% | . | . | 3%
CCc1cc(=O)oc2cc(C)c(CN3CCCC(C)C3)c(O)c12 (centres undefined) | 35µM* | 10µM* | . | 3.2µM* | 3.5µM*
Cc1c(Br)c(O)c(Br)c2sc(=O)oc12 | ? | ? | -6% | 20µM* | 6.3µM*
Cc1c(CCOC(=O)c2ccccc2)sc[n+]1Cc1ccccc1 | ? | -18% | 10% | -17% | 17%
CCOC(=O)C1Nc2ccc(Br)cc2C2C=CCC12 (centres undefined) | 79µM* | ? | . | ? | 45µM*
Nc1cccc(S(=O)(=O)N2CCOCC2)c1 | . | 4% | 1% | . | 49%
N.N.O=C(O)C1(C(=O)O)CCC1.[Pt] | -3%[57.1 µM] | 22µM* | . | 8%[57.1 µM] | -7%[58.9 µM]
NC(=O)c1ccsc1NC(=O)COC(=O)CNC(=O)c1cccc([N+](=O)[O-])c1 | 35µM* | -23% | . | . | ?
Cc1c(N2C(=O)/C(=C\C3CC=CCC3)SC2=S)c(=O)n(-c2ccccc2)n1C (centres undefined) | -15% | -14% | -3% | -5% | 96%
Cc1ccnc(SCC(=O)Nc2sccc2C#N)n1 | -27% | ? | 0% | 32µM* | ?
O=C(Nc1ccc2oc(-c3ccncc3)nc2c1)c1cccs1 | ? | -27% | . | 22µM* | 6%
C=C[C@H](CC(C)C)N(Cc1ccccc1)S(=O)(=O)N(Cc1ccccc1)[C@H](C=C)CC(C)C | . | -21% | . | . | 22%
O=C1NC(=S)SC1=Cc1ccccc1Cl | -2% | -12% | . | . | ?
O=C(COC(=O)c1cn(-c2ccccc2)nc1-c1ccccc1)Nc1ncc(Cl)cc1Cl | 35µM* | ? | . | ? | ?
O=C(COC(=O)Cc1n[nH]c(=O)c2ccccc12)Nc1ncc(Cl)cc1Cl | 79µM* | -3% | 0% | . | 12%
Cc1sc2ccccc2[n+]1CCCCI | . | -21% | . | . | ?
Cc1cccc2c(C(O)c3cn(C)c4ccccc34)c[nH]c12 (centres undefined) | . | -12% | . | . | 33%
CC(=O)c1ccccc1NC(=O)COC(=O)CCC1CCCC1 | -12% | -13% | 79µM* | . | 23%
O=S(=O)(c1ccc(Cl)cc1)N1CCN(c2nc(-c3ccccc3)nc3ccccc23)CC1 | . | 6% | 1% | . | -1%
Cc1oc(-c2ccccc2Cl)nc1CSCC(=O)NC1CCCC1 | 0% | -2% | 0% | 6% | 1%
Cn1nnnc1SCC1=C(C(=O)O)N2C(=O)[C@@H](NC(=O)[C@H](O)c3ccccc3)[C@H]2SC1 | 1.3µM* | 1.6µM* | 16µM* | 10µM* | 3.2µM*
COc1ccc(-c2nn(-c3ccccc3)cc2C(=O)Nc2cccc(C(=O)O)c2)cc1[N+](=O)[O-] | -12% | -26% | 22µM* | 35µM* | -17%
SMILES | Pol eta inh | Pol kappa inh | TDP1 block | POLB inh | POLI inh
O=C(NCCc1ccc(F)cc1)c1coc(=O)c(Br)c1 | -6% | -18% | . | 25% | -15%
Cc1ccccc1NC(=O)CN1CCOCC1 | 4% | 8% | 4% | 22% | 115%
O=c1oc2ccccc2c2c1C1O[C@](c3ccsc3)(Cc3c1ccc1ccccc31)O2 | . | . | . | 13µM* | .
CCCc1nnc(NC(=O)c2nc(SCC)ncc2Cl)s1 | -4% | 19% | -1% | 11% | -26%
Cc1csc(C(=O)O)c1-n1cccc1 | 18µM* | -18% | 13µM* | 22µM* | ?
CC=C1COC(C(=O)NCCOCCO)(C(F)(F)F)C=C1C=C(C)C (centres undefined) | . | -5% | 5% | . | 31%
COc1cccc2cc(C(=O)NCc3ccco3)c(=Nc3ccc(C(=O)O)cc3)oc12 | 89µM* | 0% | -7% | -8% | 8%
C=C1C[C@@]23CC4C5[C@@]6(C)C[C@H](O)C[C@@]57C2[C@H](O)[C@@H]1[C@H](O)[C@H]3[C@H]7N4C6 | . | . | 5% | . | .
CCOCCCNC(=O)c1ccc(NC(=O)N2CCCCc3ccccc32)cc1 | -4% | 5% | 3% | 3% | 30%
O=C(Nc1ccccc1F)c1coc(=O)c(Br)c1 | 79µM* | 32µM* | 20µM* | 13µM* | 28µM*
CC(C)C(CCNC(=O)CN1C(=O)c2ccccc2C1=O)c1ccco1 (centres undefined) | -5% | 2% | 0% | 79% | 14%
O=c1ccc2cc3c4c(c2o1)CCCN4CCC3 | ? | -33% | . | 0% | ?
Cc1ccc(/C=C2\SC(=S)N(NS(=O)(=O)c3ccc(C)cc3)C2=O)cc1 | ? | -7% | . | 79µM* | 7%
CC(/C=N/NC(=O)c1ccc2nc(C)[nH]c2c1)=C\c1ccccc1 | ? | -1% | 3% | 28µM* | -5%
CN(C)c1ccc(CCC2C=Cc3ccccc32)cc1 (centres undefined) | . | -4% | . | . | 2%
Cc1ccc(Cl)cc1NC(=S)N(Cc1ccco1)C(C)c1cccs1 (centres undefined) | -12% | -2% | 5% | 8% | 79µM*
CCOC(=O)CN1C(=O)S/C(=C\c2ccc(-c3cccc(C(=O)O)c3C)o2)C1=O | ? | -20% | . | . | ?
C[C@@H]1OC(O[C@H]2[C@H](Oc3cc(O)c4c(=O)c(O)c(-c5ccc(O)cc5)oc4c3)O[C@H](CO)[C@@H](O)[C@@H]2O)[C@H](O)[C@H](O)[C@H]1O (some centres undefined) | . | 8%[60.1 µM] | 4% | . | .
CCCNC1=C(N(C(C)=O)c2cccc(F)c2)C(=O)c2ccccc2C1=O | -15% | 0% | 7% | 18% | 79µM*
Cc1ccc(-n2cccc2/C=C2\C(=N)N3N=C(C(C)C)SC3=NC2=O)cc1 | -12% | -11% | 7% | 28µM* | 12%
CC(C)C[C@H](NC(=O)[C@H](C)NC(=O)CNC(=O)[C@H](CCCCN)NC(=O)[C@H](CCCN=C(N)N)NC(=O)[C@H](C)NC(=O)[C@H](Cc1ccccc1)NC(=O)[C@@H](N)CCCN=C(N)N)C(=O)N[C@@H](CCCN=C(N)N)C(=O)N[C@@H](CCC(N)=O)C(=O)N[C@@H](CCCCN)C(=O)N[C@@H](CC(N)=O)C(=O)N[C@H](C(N)=O)C(C)C | . | -11%[60.1 µM] | 13% | . | .
COc1ccc(CN(Cc2ccccc2)C(=O)c2ccccc2)cc1COc1ccc(NC(C)=O)cc1 | . | . | 3% | . | .
CCc1nnc(N/N=C/c2c(Cl)cccc2Cl)n1N | -2% | -6% | 4% | 15% | 13µM*

Screens as filed in PubChem.
